DAX1 inh-1: blocks DAX1 repression of SF-1 activated StAR promoter; HEK293T StAR-luciferase reporter, SF-1/DAX-1 repression relief; inhibition, % at 6.8 µM; hit rate 1.1% among 370,000; AID 652010;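 active means inhibition above the mean over all tested compounds plus 3 SD, cut at about 3.6% in these data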;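 further: 0% = DAX-1 cells with DMSO and 100% = cells lacking DAX-1 with DMSO; higher inhibition means more luminescence from relief of DAX-1 repression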
ssDAF12 agonist: activates DAF-12 receptor from parasite S. stercoralis. AID 652126. activation, % at 6.8 µM. HEK293 ssDAF-12/GRIP1 lit1-tk-luc reporter, luminescence; % of 3 µM dafachronic acid response. hit rate 1% among 370,000;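 active means activation above the mean over all tested compounds plus 3 SD, cut at about 0.9% in these data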;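 further: 0% = DMSO-only wells and 100% = 3 µM delta7-dafachronic acid wells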
hcDAF-12 act: activators of H. contortus DAF-12 nuclear receptor. HEK293 hcDAF-12 lit1-tk-luc reporter, luminescence; 0% DMSO, 100% Δ7-dafachronic acid. activation, % at 6.8 µM. hit rate 1.4% among 370,000. AID 652067;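 active means activation above the mean of all tested compounds plus 3 SD, cut at about 5.5% in these data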;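 further: 100% = response to 3 µM Δ7-dafachronic acid high control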
hgDAF12 agonist: hgDAF-12 agonism, primary luciferase screen | hit rate 1.8% among 370,000 | activation, % at 6.8 µM | HEK293 GAL4-hgDAF12 UAS-luciferase reporter, agonist luminescence; normalized to butyrate control;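 active means activation above a cutoff set at the mean of all screened compounds plus 3 SD, cut at about 10% in these data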;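 further: 0% = DMSO wells and 100% = sodium butyrate wells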
DAX1 inh-2: inhibits human nuclear receptor DAX1. P51843. hit rate 0.99% among 340,000. inhibition, % at 6.75 µM. HEK293 Gal4-DAX1 luciferase reporter, luminescence;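 active means inhibition above the mean over all tested compounds plus 3 SD, cut at about 4.2% in these data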;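 further: 0% = DAX1-transfected cells with DMSO and 100% = empty-vector control cells with DMSO; inhibition shows as a rise in luminescence from relieved DAX1 repression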
Target sequence (P51843 207-470 limits assumed): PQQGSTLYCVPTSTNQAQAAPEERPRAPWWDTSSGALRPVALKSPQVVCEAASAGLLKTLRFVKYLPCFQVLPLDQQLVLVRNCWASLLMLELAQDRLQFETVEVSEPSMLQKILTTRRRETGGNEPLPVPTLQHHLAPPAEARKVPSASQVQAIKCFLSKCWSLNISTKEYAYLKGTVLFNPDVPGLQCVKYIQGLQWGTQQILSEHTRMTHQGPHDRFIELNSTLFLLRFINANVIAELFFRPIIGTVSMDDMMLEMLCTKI
* hit, by the source's call; · = not tested or not shown. Compounds with a hit are over-represented: about 4.1% of the library has one in this group of screens.

SMILES	DAX1 inh-1	ssDAF12 agonist	hcDAF-12 act	hgDAF12 agonist	DAX1 inh-2
CC(C)(C)OC(=O)/C=C/[C@@H](CC1CCCC1)Sc1ccc(C(C)(C)C)cc1	0	-1	1	0	·
Cc1[nH]c2ccc(F)cc2c1CCN1C(=O)OC(C)(C)C1(C)O (stereo unspecified)	1	0	-2	-4	7.3*
O=C(O)CN1C(=O)C2(OCCO2)c2cc(Br)ccc21	0	-1	-1	2	5.2*
N#C/C(=C\c1ccccc1)C(=O)Nc1ccccn1	0	-1	0	2	1
CC(=O)C1(C(=O)NCc2ccccc2)CC(c2ccccn2)=NO1 (stereo unspecified)	0	0	0	1	·
CCOC(=O)[C@]12CCCC=C1N(CCCOC)C(=O)[C@@H]2CC(=O)NCCCN1CCCC1=O	0	-1	0	2	·
COc1cc(Cl)ccc1OCc1cc(C(=O)NCc2cc(C(C)C)no2)no1	4.1*	0	2	10	1
CC(=O)c1ccc(NC(=S)N2CCN(CCO)CC2)cc1	0	-1	-1	0	4.8*
CCOc1ccccc1C=NN=Cc1ccccc1O	0	1.1*	0	-1	6.8*
COc1ccc2[nH]cc(/C=C/C(=O)c3ccccc3)c2c1	1	0	5	11*	4
O=C(CO/N=C/c1ccccc1OC(F)F)N1CCc2ccccc21	0	-1	6.5*	3	2
COc1ccc2nc(NC(=O)c3ccco3)sc2c1	1	-1	4	6	-3
O=C(NC(=S)Nc1ccc2[nH]ncc2c1)c1ccccc1	0	-1	-1	0	1
CC(=NNC(=O)CSc1nnc(-c2ccccc2)n1-c1ccccc1)c1cccc([N+](=O)[O-])c1	-2	-2	-4	-3	·
O=C(NC(=Nc1nc2ccccc2o1)NC(=O)c1ccccc1)c1ccccc1	0	-1	1	3	2
CN=C1S/C(=C/c2cc(C)n(-c3cc(C)ccc3OC)c2C)C(=O)N1C	·	-2	-3	-3	·
O=C(NCCCN1CCCC1=O)c1cc2nc(-c3ccco3)cc(C(F)(F)F)n2n1	0	1.0*	1	-3	0
C=CCn1c(C)cc(C2=NNC(=Nc3ccc(C)cc3)SC2)c1C	0	0	2	-1	0
COCC1CCN(C(=O)C2CCC(=O)N(C3CCCC3)C2)CC1 (stereo unspecified)	0	0	4	4	0
O=Cc1ccc(OCc2ccc3c(c2)OCO3)cc1	1	0	3	11*	2
NC(=O)C1CCN(c2ncc(Br)cn2)CC1	·	-1	2	1	·
c1csc(-c2ccn[nH]2)c1	1	-1	0	2	-1
Cc1cc(C)cc(NC(=S)Nc2cccc3ccccc23)c1	0	-1	3	2	0
CSc1nsc(SCC(=O)Nc2ccccc2C(=O)O)n1	0	1.1*	3	0	0
COC(=O)c1ccc(COc2ccccc2/C=C(\C#N)C(=O)Nc2ccc(C)cc2)cc1	3.9*	-1	3	11*	3
SMILES	DAX1 inh-1	ssDAF12 agonist	hcDAF-12 act	hgDAF12 agonist	DAX1 inh-2
COc1ccc(N2C(=O)c3n[nH]c(C)c3C2c2ccc(F)cc2)cc1 (stereo unspecified)	2	-1	2	2	·
COCCNC(=O)Cn1nc(-c2ccc(Cl)cc2)c2ccccc2c1=O	2	11*	2	-2	2
Cc1cc(Nc2cccc(Br)c2)cc(=O)n1-c1cccc(Br)c1	0	-1	1	2	·
CNC(=O)C[C@H]1CC[C@H]2[C@@H](COc3ccc(NC(=O)Nc4ccccc4)cc3C(=O)N2C)O1	1	-2	-1	-2	·
CCOC(=O)c1[nH]c2ccccc2c1NC(=O)CC	1	0	6.1*	5	0
O=C(c1cc2ccccc2oc1=O)N(Cc1cccc(Br)c1)C1CCS(=O)(=O)C1 (stereo unspecified)	0	-1	0	-1	1
COC(=O)C1=C(C)N(C)C(=NCc2ccc(OC)cc2)NC1c1ccccc1 (stereo unspecified)	0	0	-1	1	·
COc1ccc(Cc2nc3ccc(C(=O)NCc4cc(C)no4)cc3o2)cc1	3.7*	-1	2	8	1
CCOC(=O)c1cn2nc(N3CCCC3)ccc2n1	3	0	6.0*	10	-2
COCCN(C(=O)COC(=O)c1ccc2c(c1)OCO2)c1c(N)n(Cc2ccccc2)c(=O)[nH]c1=O	-1	-2	-1	0	4.4*
Cc1cc(C)nc(NC(=O)/C=C/c2ccc3c(c2)OCO3)c1	4.2*	0	3	10	1
CCCCN1CN2Cc3ccc(C)cc3C2CS1(=O)=O (stereo unspecified)	1	-1	-1	-2	·
COc1cccc(-c2nnc3sc(-c4ccco4)nn23)c1	1	-1	-1	2	4.2*
COC(=O)[C@H](CC(C)C)N(Cc1cn(CC2CCCCC2)nn1)S(=O)(=O)c1ccc(F)cc1Br	-1	-1	-2	4	·
Cc1cccn2cc(CCNC(=O)c3ccc(Br)o3)nc12	1	1.3*	6.0*	5	1
C[C@H]1[C@@H](NC(=O)C2CCC2)CC[C@@]23CCCN2C(=O)CCC[C@@H]13	·	-2	0	2	·
CCOc1ccc(NCc2cc3cc(OC)ccc3[nH]c2=O)cc1	1	-1	2	0	-2
N#C/C(=C(/O)CSc1nnc(Cc2cccs2)n1C1CCCCC1)c1nc2ccccc2[nH]1	0	1	7.1*	-1	2
C(=N\Nc1nncc2ccccc12)/c1ccccn1	-1	0	2	8	-2
O=C(NCCc1cccs1)C1CC(c2ccccc2[N+](=O)[O-])=NO1 (stereo unspecified)	2	0	5.8*	5	3
COc1ccc(S[C@]2(C(=O)N(C)C)CC(=O)N(c3ccc(Cl)cc3)[C@@H]2c2ccc(OC)cc2)cc1	-2	-1	-2	0	·
O=C(NCc1ccccc1)[C@@H]1CCCN1C(=O)[C@H]1CCCN1C(=O)c1ccccc1C(F)(F)F	0	-1	1	-2	·
Cc1ccsc1/C=N/Nc1nc(=O)[nH]nc1C	2	0	2	16*	2
CC(COc1cc(F)cc(C#N)c1)CN1CCC(C(O)(c2ccccc2)c2ccccc2)CC1 (stereo unspecified)	0	-2	-2	0	·
CCOc1ccc(N2CC(C(=O)NCCc3ccccc3)CC2=O)cc1 (stereo unspecified)	-1	0	-2	-2	0

Source: PubChem BioAssay
